Hit rate of the full screen: of about 5,500 compounds, about 2,000 (36%) were called active. Not shown: some 18% with an inconclusive outcome. Cut-off read from the data, not from the text of the source: active = normalized growth mostly below about 0.91 (no sharp cut-off); inconclusive = no clear call, values can overlap the other calls; inactive = mostly above about 0.92. The list shows a part of the results.
Assay: chemical genetic growth profiling, strain panel (AID 1159580);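 note: tested at 20 µM; growth read once vehicle control cultures reached saturation at 30 °C; 1 = growth at the plate median or of vehicle wells; lower values mean less growth of the strain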
Details: growth OD

Measured: normalized growth

CS(=O)(=O)c1ccc(C2=C(c3ccccc3)C(=O)OC2)cc1
inactive: S. cerevisiae deletion strains, locus YJR066W, strain TOR1, stronger effect = lower value 0.97 | S. cerevisiae deletion strains, locus YJR075W, strain HOC1, stronger effect = lower value 0.992 | S. cerevisiae deletion strains, locus YKL009W, strain mrt4, stronger effect = lower value 0.949 | S. cerevisiae deletion strains, locus YKL068W, stronger effect = lower value 0.983 | S. cerevisiae deletion strains, locus YKL085W, strain MDH1 (second series), stronger effect = lower value 0.979 | S. cerevisiae deletion strains, locus YKL085W, strain MDH1, stronger effect = lower value 0.979 | S. cerevisiae deletion strains, locus YKL160W, strain elf1, stronger effect = lower value 0.988 | S. cerevisiae deletion strains, locus YKL190W, strain CNB1, stronger effect = lower value 0.98 | S. cerevisiae deletion strains, locus YKR001C, strain vps1, stronger effect = lower value 0.987 | S. cerevisiae deletion strains, locus YKR026C, strain gcn3, stronger effect = lower value 0.983 | S. cerevisiae deletion strains, locus YKR091W, strain srl3, stronger effect = lower value 0.961 | S. cerevisiae deletion strains, locus YLL001W, strain dnm1, stronger effect = lower value 0.999 | S. cerevisiae deletion strains, locus YLL026W, stronger effect = lower value 0.985 | S. cerevisiae deletion strains, locus YLL041C, strain sdh2, stronger effect = lower value 0.994 | S. cerevisiae deletion strains, locus YLR027C, strain aat2, stronger effect = lower value 0.978 | S. cerevisiae deletion strains, locus YLR039C, strain RIC1, stronger effect = lower value 0.951 | S. cerevisiae deletion strains, locus YLR058C, strain SHM2, stronger effect = lower value 1 | S. cerevisiae deletion strains, locus YLR102C, strain apc9, stronger effect = lower value 0.992 | S. cerevisiae deletion strains, locus YLR113W, strain HOG1, stronger effect = lower value 1.01 | S. cerevisiae deletion strains, locus YLR221C, strain rsa3, stronger effect = lower value 0.974 | S. cerevisiae deletion strains, locus YLR258W, strain gsy2, stronger effect = lower value 0.988 | S. cerevisiae deletion strains, locus YLR262C, strain YPT6 (second series), stronger effect = lower value 0.96 | S. cerevisiae deletion strains, locus YLR262C, strain YPT6, stronger effect = lower value 0.965 | S. cerevisiae deletion strains, locus YLR268W, strain sec22, stronger effect = lower value 0.971 | S. cerevisiae deletion strains, locus YLR320W, strain mms22, stronger effect = lower value 0.991 | S. cerevisiae deletion strains, locus YLR330W, strain CHS5, stronger effect = lower value 0.986 | S. cerevisiae deletion strains, locus YLR342W, strain FKS1 (second series), stronger effect = lower value 1.01 | S. cerevisiae deletion strains, locus YLR342W, strain FKS1, stronger effect = lower value 0.966 | S. cerevisiae deletion strains, locus YLR357W, strain rsc2, stronger effect = lower value 0.955 | S. cerevisiae deletion strains, locus YLR370C, strain arc18, stronger effect = lower value 0.971 | S. cerevisiae deletion strains, locus YLR371W, strain rom2, stronger effect = lower value 0.981 | S. cerevisiae deletion strains, locus YLR384C, strain iki3, stronger effect = lower value 0.992 | S. cerevisiae deletion strains, locus YLR418C, strain cdc73, stronger effect = lower value 0.987 | S. cerevisiae deletion strains, locus YML016C, strain PPZ1, stronger effect = lower value 1 | S. cerevisiae deletion strains, locus YML032C, strain rad52, stronger effect = lower value 0.97 | S. cerevisiae deletion strains, locus YML120C, strain ndi1, stronger effect = lower value 0.959 | S. cerevisiae deletion strains, locus YML124C, strain tub3, stronger effect = lower value 0.989 | S. cerevisiae deletion strains, locus YMR058W, strain fet3, stronger effect = lower value 0.978 | S. cerevisiae deletion strains, locus YMR078C, strain ctf18, stronger effect = lower value 0.985 | S. cerevisiae deletion strains, locus YMR125W, strain sto1, stronger effect = lower value 0.961 | S. cerevisiae deletion strains, locus YMR129W, stronger effect = lower value 0.988 | S. cerevisiae deletion strains, locus YMR205C, strain PFK2, stronger effect = lower value 0.986 | S. cerevisiae deletion strains, locus YMR223W, strain ubp8, stronger effect = lower value 0.982 | S. cerevisiae deletion strains, locus YMR231W, strain pep5, stronger effect = lower value 0.992 | S. cerevisiae deletion strains, locus YMR263W, strain SAP30, stronger effect = lower value 0.958 | S. cerevisiae deletion strains, locus YMR307W, strain GAS1, stronger effect = lower value 0.998 | S. cerevisiae deletion strains, locus YNL067W, strain RPL9B, stronger effect = lower value 0.953 | S. cerevisiae deletion strains, locus YNL071W, strain lat1, stronger effect = lower value 0.979 | S. cerevisiae deletion strains, locus YNL128W, strain TEP1, stronger effect = lower value 0.985 | S. cerevisiae deletion strains, locus YNL153C, strain GIM3, stronger effect = lower value 0.994 | S. cerevisiae deletion strains, locus YNL183C, strain NPR1, stronger effect = lower value 0.984 | S. cerevisiae deletion strains, locus YNL209W, strain ssb2, stronger effect = lower value 0.951 | S. cerevisiae deletion strains, locus YNL233W, strain BNI4, stronger effect = lower value 0.992 | S. cerevisiae deletion strains, locus YNL248C, strain rpa49, stronger effect = lower value 0.965 | S. cerevisiae deletion strains, locus YNL250W, strain rad50, stronger effect = lower value 0.995 | S. cerevisiae deletion strains, locus YNL271C, strain bni1, stronger effect = lower value 0.971 | S. cerevisiae deletion strains, locus YNL298W, strain CLA4, stronger effect = lower value 0.99 | S. cerevisiae deletion strains, locus YNL307C, strain MCK1, stronger effect = lower value 0.986 | S. cerevisiae deletion strains, locus YNL322C, strain KRE1 (second series), stronger effect = lower value 0.97 | S. cerevisiae deletion strains, locus YNL322C, strain KRE1, stronger effect = lower value 0.994 | S. cerevisiae deletion strains, locus YNR049C, strain mso1, stronger effect = lower value 0.964 | S. cerevisiae deletion strains, locus YNR052C, strain pop2, stronger effect = lower value 0.975 | S. cerevisiae deletion strains, locus YOL006C, strain TOP1, stronger effect = lower value 0.91 | S. cerevisiae deletion strains, locus YOL012C, strain htz1 1.22 | S. cerevisiae deletion strains, locus YOL147C, strain pex11, stronger effect = lower value 0.995 | S. cerevisiae deletion strains, locus YOR001W, strain rrp6, stronger effect = lower value 0.979 | S. cerevisiae deletion strains, locus YOR061W, strain CKA2, stronger effect = lower value 1 | S. cerevisiae deletion strains, locus YOR069W, strain VPS5, stronger effect = lower value 1 | S. cerevisiae deletion strains, locus YOR070C, strain gyp1, stronger effect = lower value 0.977 | S. cerevisiae deletion strains, locus YOR080W, strain dia2, stronger effect = lower value 0.962 | S. cerevisiae deletion strains, locus YOR083W, strain WHI5, stronger effect = lower value 0.975 | S. cerevisiae deletion strains, locus YOR106W, strain vam3, stronger effect = lower value 0.968 | S. cerevisiae deletion strains, locus YOR136W, strain idh2, stronger effect = lower value 0.992 | S. cerevisiae deletion strains, locus YOR144C, strain elg1, stronger effect = lower value 0.975 | S. cerevisiae deletion strains, locus YOR184W, strain ser1, stronger effect = lower value 0.975 | S. cerevisiae deletion strains, locus YOR231W, strain MKK1, stronger effect = lower value 1.03 | S. cerevisiae deletion strains, locus YOR265W, strain rbl2, stronger effect = lower value 0.973 | S. cerevisiae deletion strains, locus YOR270C, strain vph1, stronger effect = lower value 0.933 | S. cerevisiae deletion strains, locus YOR290C, strain snf2, stronger effect = lower value 0.972 | S. cerevisiae deletion strains, locus YOR316C, strain cot1, stronger effect = lower value 0.987 | S. cerevisiae deletion strains, locus YPL051W, strain arl3, stronger effect = lower value 0.986 | S. cerevisiae deletion strains, locus YPL055C, strain LGE1, stronger effect = lower value 0.957 | S. cerevisiae deletion strains, locus YPL078C, strain atp4, stronger effect = lower value 0.986 | S. cerevisiae deletion strains, locus YPL106C, strain sse1, stronger effect = lower value 0.942 | S. cerevisiae deletion strains, locus YPL240C, strain hsp82, stronger effect = lower value 0.969 | S. cerevisiae deletion strains, locus YPL241C, strain CIN2, stronger effect = lower value 0.994 | S. cerevisiae deletion strains, locus YPL256C, strain CLN2, stronger effect = lower value 1.06 | S. cerevisiae deletion strains, locus YPR141C, strain kar3, stronger effect = lower value 0.98 | S. cerevisiae deletion strains, locus YPR163C, strain tif3, stronger effect = lower value 0.989 | S. cerevisiae deletion strains, locus YPR167C, strain met16, stronger effect = lower value 0.978 | S. cerevisiae deletion strains, strain wtn01, stronger effect = lower value 0.985 | S. cerevisiae strains, strain wild type, stronger effect = lower value 0.989

— PubChem BioAssay AID1159580 (chemical genetic matrix, 2015)
